The results in this text go back to PubChem BioAssay (EPA / NIEHS).

In general, AC50 refers to the midpoint of the concentration-response curve, whichever way the signal moves.

Read-out in assay [1]: Matrix Metallopeptidase 1 (MMP1), MMP1 (gene 4312)
Description: BSK_MyoF_MMP1: BioMAP Diversity Plus: MyoF Assay for Matrix Metallopeptidase 1 (MMP1) Biomarker Activity (AID 2284268). The note with it: primary human lung fibroblasts. An outline of the steps:
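Cells: human lung fibroblasts. Exposure: 24 h chemical dosing. Detection: ELISA for MMP1. Analysis: upward fitting against DMSO negative control.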

Read-out in assay [2]: TIMP metallopeptidase inhibitor 1 (TIMP1), TIMP1 (gene 7076)
Nature of the assay: BSK_MyoF_TIMP1: BioMAP Diversity Plus: MyoF Assay for TIMP metallopeptidase inhibitor 1 (TIMP1) Biomarker Activity (AID 2284269). The note with it: primary human lung fibroblasts. An outline of the steps: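 TIMP-1 levels were determined by ELISA in human lung fibroblasts treated for 24 h. DMSO served as negative control and baseline for upward curve fitting.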

Read-out in assay [3]: Interferon-inducible T-cell alpha chemoattractant (ITAC), CXCL11 (gene 6373)
Description: BSK_BE3C_ITAC: BioMAP Diversity Plus: BE3C Assay for Interferon-inducible T-cell alpha chemoattractant (ITAC) Biomarker Activity (AID 2284279). The note with it: primary human bronchial epithelial cells. In short, it runs like this: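 The assay measures I-TAC levels by ELISA in human primary bronchial epithelial cell cultures 24 hours after chemical treatment. Values reflect signal increase over the DMSO baseline.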

Read-out in assay [4]: Interleukin-8 (IL8), CXCL8 (gene 3576)
Nature of the assay: BSK_BE3C_IL8: BioMAP Diversity Plus: BE3C Assay for Interleukin-8 (IL8) Biomarker Activity (AID 2284280). The note with it: primary human bronchial epithelial cells. An outline of the steps: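 IL-8 signal gain, normalised to DMSO vehicle, was scored after a 24 h chemical exposure of primary human bronchial epithelial cells, with detection by ELISA.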

Read-out in assay [5]: Epidermal growth factor receptor (EGFR), EGFR (gene 1956)
Description: BSK_BE3C_EGFR: BioMAP Diversity Plus: BE3C Assay for Epidermal growth factor receptor (EGFR) Biomarker Activity (AID 2284281). The note with it: primary human bronchial epithelial cells. An outline of the steps:
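Compound is added to human bronchial epithelial cells, cells incubate 24 h, then EGFR is detected by ELISA. Values reflect positive-direction fitting relative to DMSO.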

Read-out in another assay: KRT18 (gene 3875)
Description: BSK_BE3C_Keratin818: BioMAP Diversity Plus: BE3C Assay for Keratin 818 Biomarker Activity (AID 2284282). The settings on record: primary human bronchial epithelial cells. An outline of the steps: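 Chemicals are added to human lung bronchial epithelial primary cells (BE3C system) and incubated 24 h. Keratin 8/18 is then measured by ELISA, with parallel SRB total-protein staining gauging overt cytotoxicity.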

Read-out in assay [6]: Plasminogen activator inhibitor-1 (PAI1), SERPINE1 (gene 5054)
Description: BSK_CASM3C_PAI1: BioMAP Diversity Plus: CASM3C Assay for Plasminogen activator inhibitor-1 (PAI1) Biomarker Activity (AID 2284284).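 Note: PAI-1 protein level measured by ELISA 24 h after dosing.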 The note with it: primary human coronary artery smooth muscle cells.

Read-out in assay [7]: Monocyte Chemoattractant Protein-1 (MCP1), CCL2 (gene 6347)
Description: BSK_hDFCGF_MCP1: BioMAP Diversity Plus: hDFCGF Assay for Monocyte Chemoattractant Protein-1 (MCP1) Biomarker Activity (AID 2284285). The settings on record: primary human foreskin fibroblasts. An outline of the steps:
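Human foreskin fibroblasts (hDFCGF system) were exposed to compound and secreted MCP-1 was measured by ELISA after 24 hours. Activity was fitted relative to DMSO. Cytotoxicity was checked by SRB total-protein staining in parallel cultures.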

Read-out in assay [8]: Intercellular Adhesion Molecule 1 (ICAM1), ICAM1 (gene 3383)
Description: BSK_hDFCGF_ICAM1: BioMAP Diversity Plus: hDFCGF Assay for Intercellular Adhesion Molecule 1 (ICAM1) Biomarker Activity (AID 2284287). The settings on record: primary human foreskin fibroblasts. An outline of the steps:
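Primary human foreskin fibroblasts (hDFCGF system) dosed with chemical; ICAM-1 quantified by ELISA at 24 h relative to DMSO. Parallel SRB total-protein staining to assess overt cytotoxicity.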

Read-out in assay [9]: TIMP metallopeptidase inhibitor 2 (TIMP2), TIMP2 (gene 7077)
Description: BSK_hDFCGF_TIMP2: BioMAP Diversity Plus: hDFCGF Assay for TIMP metallopeptidase inhibitor 2 (TIMP2) Biomarker Activity (AID 2284289). The settings on record: primary human foreskin fibroblasts. An outline of the steps:
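Primary human foreskin fibroblasts in the hDFCGF system, dosed for 24 h; TIMP-2 level measured by ELISA, fitted in the positive direction against DMSO; cytotoxicity checked in parallel by sulforhodamine B total protein staining.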

The structures appear in SMILES notation. The source made the active and inactive calls. Rule for the calls: active = hit-call score of the fitted dose curve at least 0.9, where 1 is the maximum; inactive = score below 0.9.

For the compound `CNC[C@H](O)c1cccc(O)c1`, the outcome in [1] and in [2] was inactive.
Regarding `CCCCCCCCC=O`, the result in [1] and in assay [2] was inactive.
As for `COC(=O)c1ccc(C)cc1`, the result in assay [1] and in assay [2] was inactive.
As to `O=C1OC2(c3cc(Br)c(O)c(Br)c3Oc3c2cc(Br)c(O)c3Br)c2c(Cl)c(Cl)c(Cl)c(Cl)c21`, the outcome in assay [1] was inactive. In assay [2], the AC50 is 8.64 µM (active).
On to `CCc1c(C)cc(N)c(CC)c1N`, for which the result in assay [1] and in assay [2] was inactive.
Consider `CC1COc2ccccc2N1C(=O)C(Cl)Cl` (stereo unspecified), for which the figures for the half-maximal activity concentration (AC50) in assay [1] and in assay [2] were 9.41 µM (active) and 4.69 µM (active), respectively.
On to `Cc1ccc2n[nH]nc2c1`, for which the result in assay [1] and in assay [2] was inactive.
As for `C[C@H]1C[C@@H]2[C@H]([C@@H](O)C[C@@]3(C)[C@H]2CC[C@]3(O)C(=O)CO)[C@@]2(C)C=CC(=O)C=C12`, the outcome (in [3]; in assay [4]; in assay [5]; in the assay with KRT18 (gene 3875); in [6]; in assay [7]) was inactive. In addition, the outcome in [8] and in assay [9] was inactive.
As for `c1ccc2sc(SN(C3CCCCC3)C3CCCCC3)nc2c1`, in [1], the AC50 is 6.26 µM (active). For the same compound, the result in [2] was inactive.
With `OC1OC[C@@H](O)[C@H](O)[C@H]1O` (stereo partly specified), the result (in assay [3]; in [4]; in assay [5]; in the assay with KRT18 (gene 3875); in assay [6]; in assay [7]) was inactive. In addition, the outcome in [8] and in assay [9] was inactive.
Take `Cc1cc(C2(c3cc(C)c(O)cc3C)OS(=O)(=O)c3ccccc32)c(C)cc1O`: the result (in assay [3]; in assay [4]; in assay [5]; with KRT18 (gene 3875); in [6]; in assay [7]) was inactive. Moreover, the outcome in assay [8] and in assay [9] was inactive.
Turning to `CCCCCCCCCCCCCCCCCC(=O)OCC(CC)CCCC` (stereo unspecified), the outcome in [1] and in [2] was inactive.
For `CC(=O)O[C@]1(C(C)=O)CC[C@H]2[C@@H]3C[C@H](C)C4=CC(=O)CC[C@]4(C)[C@H]3CC[C@@]21C`, the result in assay [1] and in [2] was inactive.
Take `CC1CCC(C(C)CS)CC1S` (stereo unspecified): the outcome in assay [1] was inactive. Moreover, in assay [2], the AC50 is 11.1 µM (active).
Take `Cc1ccc(Nc2ccc(O)c3c2C(=O)c2ccccc2C3=O)cc1`: the result in [1] and in [2] was inactive.
With `CC(=O)OCCC(C)CC(C)(C)C` (stereo unspecified), the outcome (in assay [3]; in [4]; in [5]; with KRT18 (gene 3875); in assay [6]; in assay [7]) was inactive. Moreover, the result in [8] and in assay [9] was inactive.
Turning to `OC[C@H]1O[C@H](O[C@]2(CCl)O[C@H](CCl)[C@@H](O)[C@@H]2O)[C@H](O)[C@@H](O)[C@H]1Cl`, the outcome (in [3]; in assay [4]; in [5]; in the assay with KRT18 (gene 3875); in assay [6]; in [7]) was inactive. Further, the outcome in assay [8] and in [9] was inactive.
For the compound `CC[Si](OC(C)=O)(OC(C)=O)OC(C)=O`, the result (in [3]; in assay [4]; in assay [5]; with KRT18 (gene 3875); in [6]; in assay [7]) was inactive. For the same compound, the result in assay [8] and in [9] was inactive.
Turning to `C=CCOC(=O)CCC1CCCCC1`, the outcome (in assay [3]; in [4]; in assay [5]; with KRT18 (gene 3875); in assay [6]; in assay [7]) was inactive. The result in assay [8] and in assay [9] was inactive.
Consider `O=C(O)C[C@H](O)C[C@H](O)/C=C/c1c(C2CC2)nc2ccccc2c1-c1ccc(F)cc1`, for which the half-maximal activity concentration (AC50) in assay [1] was 0.498 µM (active). Further, the result in [2] was inactive.
Regarding `O=P(c1ccccc1)(c1ccccc1)c1ccccc1`, the outcome in assay [1] and in assay [2] was inactive.
Take `COc1cc(C=O)ccc1OC(=O)C(C)C`: the outcome (in assay [3]; in assay [4]; in assay [5]; with KRT18 (gene 3875); in assay [6]; in assay [7]) was inactive. Also, the result in [8] and in [9] was inactive.
Take `O=C(O)c1cn(C2CC2)c2cc(N3CCNCC3)c(F)cc2c1=O`: the result in assay [1] and in [2] was inactive.
For `CCC(=O)OCc1ccccc1`, the outcome (in [3]; in [4]; in [5]; in the assay with KRT18 (gene 3875); in assay [6]; in [7]) was inactive. Besides, the outcome in assay [8] and in [9] was inactive.
As to `C=C(C)C(=O)O[C@H]1C[C@@H]2CC[C@@]1(C)C2(C)C`, in assay [1], the outcome was inactive. In assay [2], the half-maximal activity concentration (AC50) is 32.3 µM (active).
Turning to `CCCCC/C=C/C=C/C=O`, the outcome in [1] was inactive. Moreover, in assay [2], the AC50 is 34.2 µM (active).
For `CCCCCCCCCC=O`, the outcome in assay [1] and in [2] was inactive.
Take `NCCNCCN`: the result (in assay [3]; in [4]; in assay [5]; with KRT18 (gene 3875); in [6]; in assay [7]) was inactive. In addition, the outcome in [8] and in [9] was inactive.
In the case of `C=C[Si](OCC)(OCC)OCC`, the outcome in assay [1] and in assay [2] was inactive.
Consider `Nc1cc([N+](=O)[O-])ccc1O`, for which the result (in assay [3]; in assay [4]; in assay [5]; with KRT18 (gene 3875); in assay [6]; in [7]) was inactive. The outcome in [8] and in [9] was inactive.
With `CCn1c2ccccc2c2cc(N)ccc21`, the outcome in assay [1] and in assay [2] was inactive.
For `CC(=O)[C@H]1CC[C@H]2[C@@H]3CC=C4C[C@@H](O)CC[C@]4(C)[C@H]3CC[C@]12C`, the result (in [3]; in assay [4]; in assay [5]; with KRT18 (gene 3875); in assay [6]; in assay [7]) was inactive. Also, the result in assay [8] and in assay [9] was inactive.
